Our source for the growth values is PubChem BioAssay (NCI).

SMILES strings stand for the structures. Compounds without any hit were thinned out: in the full panel of roughly 83,000, 20% have a hit.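 Method: cells in 96-well plates; compound added at one concentration; 48 h incubation; percent growth measured; values under 10 scored active.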 Unmarked numbers belong to inactive results. Active and inactive are the calls of the source.

Common to all, as to test: NCI-60 one-dose screen, 48 h (100 = growth as untreated, 0 = no growth, -100 = all killed)
One experiment has as its system T-47D breast. The note with it: 10 µM.
Another experiment relates to BT-549 breast. The note with it: 10 µM.
The next experiment deals with MDA-MB-435 melanoma. The note with it: 10 µM.
For another experiment, the system named is SW-620 colon. The conditions noted are these: 10 µM.
In another experiment the test system is MCF7 breast. The conditions noted are these: 10 µM unless noted.
For another experiment, the system named is HCT-116 colon. The conditions noted are these: 10 µM.
A further experiment deals with HCC-2998 colon. The note with it: 10 µM.
The next experiment deals with KM12 colon. The conditions noted are these: 10 µM.

As to `CCOc1ccc2[nH]c(=S)sc2c1`, the growth in the experiment with T-47D breast is 94.5%; with BT-549 breast, 107%; in the experiment with MDA-MB-435 melanoma it was 99.3%; in the experiment with SW-620 colon, 102%; with MCF7 breast, 102%; in the experiment on HCT-116 colon, 105%. In addition, the results for the growth in the experiment on HCC-2998 colon and with KM12 colon were 97.9% and 116%, respectively.

Regarding `Cc1cc(O)ccc1O`, the growth in the experiment with T-47D breast was 101%; with BT-549 breast, 83.5%; in the experiment on MDA-MB-435 melanoma, 97.7%; with SW-620 colon, 117%; in the experiment with MCF7 breast, 94.7%; in the experiment on HCT-116 colon, 96.4%. Besides, the values for the growth in the experiment with HCC-2998 colon and in the experiment with KM12 colon were 121% and 105%, respectively.

For the compound `COc1cc2c(cc1OC)[C@H](C(=O)O)[C@@H](c1ccc(OC(C)C)c(OC)c1)N(C)C2=O`, the growth is 96% in the experiment with T-47D breast; 91.6% with BT-549 breast; 101% in the experiment on MDA-MB-435 melanoma; 109% in the experiment on SW-620 colon; 108% with MCF7 breast; 101% in the experiment with HCT-116 colon. The growth in the experiment with HCC-2998 colon is 108%; in the experiment on KM12 colon it was 107%.

Regarding `COC(=O)C(O)c1ccccc1` (centres undefined), the growth in the experiment on T-47D breast is 107%; with BT-549 breast it was 109%; in the experiment on MDA-MB-435 melanoma it was 107%; in the experiment with SW-620 colon, 111%; with MCF7 breast it was 99.3%; with HCT-116 colon, 97.7%. For the same compound, the growth with HCC-2998 colon is 104%; in the experiment with KM12 colon it was 106%.

With `COc1cc(C2c3cc4c(cc3C3OC(=O)C2C3CO)OCO4)cc(OC)c1OC` (centres undefined), the growth with T-47D breast is 70.6%; with BT-549 breast it was -24.4% (active); in the experiment on MDA-MB-435 melanoma it was -45% (active); with SW-620 colon, 23.1%; with MCF7 breast, 17%; with HCT-116 colon, 7.29% (active). The growth in the experiment on HCC-2998 colon was 19%; in the experiment with KM12 colon, 1.84% (active).

For `C1CNC(C2=NCCN2)=N1`, the growth with T-47D breast was 101%; in the experiment with BT-549 breast it was 111%; with MDA-MB-435 melanoma, 93.4%; in the experiment on SW-620 colon, 100%; in the experiment on MCF7 breast it was 98.7%; in the experiment on HCT-116 colon it was 96.7%. The growth in the experiment on HCC-2998 colon is 92.3%; with KM12 colon it was 95.4%.

Regarding `CCc1nn(Cc2ccccc2)c2nc(C)c(CCc3ccccc3)c(Cl)c12`, the growth with T-47D breast is 59.2%; in the experiment on BT-549 breast it was 99.3%; in the experiment on MDA-MB-435 melanoma, 92.4%; in the experiment on SW-620 colon, 99.2%; in the experiment on MCF7 breast, 82.7%; in the experiment on HCT-116 colon, 81.2%. Besides, the growth in the experiment with HCC-2998 colon and in the experiment with KM12 colon was 101% throughout.

As for `O=C(c1ccc(O)cc1)c1ccc(O)cc1`, the growth in the experiment on T-47D breast is 113%; in the experiment on BT-549 breast, 122%; with MDA-MB-435 melanoma, 105%; in the experiment with SW-620 colon it was 113%; in the experiment on MCF7 breast, 113%; in the experiment with HCT-116 colon, 95%. In addition, the growth in the experiment on HCC-2998 colon is 105%; with KM12 colon, 100%.

With `CC(=O)N(C)c1ccc([N+](=O)[O-])cc1`, the growth in the experiment with T-47D breast was 94.7%; with BT-549 breast, 97.4%; with MDA-MB-435 melanoma it was 113%; in the experiment with SW-620 colon, 107%; in the experiment with MCF7 breast it was 95.6%; in the experiment on HCT-116 colon, 102%. For the same compound, the growth in the experiment with HCC-2998 colon was 94.8%; in the experiment with KM12 colon it was 114%.

Regarding `Cc1cc(Cc2cc(C)c(N)cc2N)c(N)cc1N`, the growth with T-47D breast was 83.5%; in the experiment on BT-549 breast, 98.3%; in the experiment on MDA-MB-435 melanoma it was 106%; with SW-620 colon, 90.8%; in the experiment with MCF7 breast, 88.6%; in the experiment on HCT-116 colon it was 94.8%. The growth was 108% with HCC-2998 colon and 99.5% in the experiment with KM12 colon.

For the compound `COS(=O)(=O)c1ccc(Br)cc1`, the growth in the experiment on T-47D breast is 93.9%; with BT-549 breast it was 113%; in the experiment on MDA-MB-435 melanoma it was 110%; in the experiment with SW-620 colon, 97.5%; with MCF7 breast it was 97.3%; with HCT-116 colon it was 93.9%. Moreover, the growth in the experiment with HCC-2998 colon was 99.8%; with KM12 colon, 91.7%.

For `Nc1ccc(CC(=O)O)c(N)c1`, the growth in the experiment with T-47D breast was 117%; in the experiment with BT-549 breast, 105%; in the experiment on MDA-MB-435 melanoma, 97.6%; in the experiment on SW-620 colon it was 100%; in the experiment with MCF7 breast, 99.3%; with HCT-116 colon, 103%. For the same compound, the growth in the experiment on HCC-2998 colon was 104%; in the experiment with KM12 colon it was 93.5%.

Consider `CCOC(=O)C(O)C(O)C(=O)OCC` (centres undefined), for which the growth with T-47D breast was 98%; in the experiment with BT-549 breast it was 107%; in the experiment with MDA-MB-435 melanoma, 108%; in the experiment on SW-620 colon it was 101%; with MCF7 breast, 107%; in the experiment on HCT-116 colon, 103%. Moreover, the figures for the growth in the experiment with HCC-2998 colon and in the experiment with KM12 colon were 111% and 102%, respectively.

As for `OC1OC(COC(c2ccccc2)(c2ccccc2)c2ccccc2)C(O)C(O)C1O` (centres undefined), the growth is 87.5% with T-47D breast; 99.6% in the experiment on BT-549 breast; 90.9% with MDA-MB-435 melanoma; 105% in the experiment on SW-620 colon; 93.3% in the experiment on MCF7 breast; 90.7% in the experiment with HCT-116 colon. Also, the growth was 110% in the experiment on HCC-2998 colon and 107% with KM12 colon.

Take `COCCCNC(=O)c1nnn2c1nc(N)c1cc(Cl)ccc12`: the growth in the experiment on T-47D breast is 79%; in the experiment with BT-549 breast, 79.2%; in the experiment with MDA-MB-435 melanoma it was 10.9%; in the experiment on SW-620 colon, 81%; in the experiment with MCF7 breast, 73.4%; in the experiment on HCT-116 colon, 77.6%. For the same compound, the results for the growth with HCC-2998 colon and in the experiment on KM12 colon were 89.4% and 50.2%, respectively.

In the case of `O=C(O)CCC(NC(=O)OCc1ccccc1)C(=O)O` (centres undefined), the growth with T-47D breast was 98.5%; in the experiment on BT-549 breast, 119%; with MDA-MB-435 melanoma it was 104%; in the experiment on SW-620 colon, 101%; in the experiment on MCF7 breast, 93%; with HCT-116 colon it was 111%. For the same compound, the growth with HCC-2998 colon was 99.7%; in the experiment with KM12 colon it was 105%.

`O=S(=O)(Cc1ccccc1)c1ccccc1`: the growth was 110% in the experiment on T-47D breast; 105% in the experiment with BT-549 breast; 107% with MDA-MB-435 melanoma; 115% in the experiment with SW-620 colon; 99.5% in the experiment with MCF7 breast; 103% in the experiment on HCT-116 colon. Moreover, the growth in the experiment on HCC-2998 colon is 105%; with KM12 colon, 110%.

Consider `COc1ccc(Oc2c(I)cc(CC(NC(C)=O)C(=O)O)cc2I)cc1` (centres undefined), for which the growth in the experiment with T-47D breast is 74%; with BT-549 breast, 65.1%; with MDA-MB-435 melanoma it was 85.1%; in the experiment with SW-620 colon, 104%; with MCF7 breast, 89.2%; with HCT-116 colon, 79.6%. The growth in the experiment with HCC-2998 colon is 88%; in the experiment with KM12 colon, 113%.
